{"source": "paper PMC5540273", "about": "(PLoS ONE, 2017);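 also: kd values determined as follow-up on hits from a single-replicate KINOMEscan panel screen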", "key": {"[1]": {"system": "NLK"}, "[2]": {"system": "PAK4"}, "[3]": {"system": "PIM1"}, "[4]": {"system": "PDGFRB"}, "[5]": {"system": "PIK3CA"}, "[6]": {"system": "PIK3CG"}, "[7]": {"system": "T1, PIK4CB", "T1 construct": "gene PI4KB"}, "[8]": {"system": "PIM2"}}, "data": [{"smiles": "O=C(Nc1n[nH]c2cc(-c3cccc(F)c3)ccc12)C1CC1", "note": "[SB-735464]", "values": [{"measurement": "Kd", "setting": "[1]", "result": 87, "unit": "nM"}]}, {"smiles": "O=C1Cc2cc(Nc3nc(NCc4cccc(S(=O)(=O)C(F)(F)F)c4)ncc3C(F)(F)F)ccc2N1", "values": [{"measurement": "Kd", "setting": "[2]", "result": "> 10000", "unit": "nM"}, {"measurement": "Kd", "setting": "[3]", "result": "> 10000", "unit": "nM"}]}, {"smiles": "Cc1ccc(NC(=O)c2ccnc(N3CCN(C)CC3)c2)cc1-c1ccc(C(=O)NCC2CC2)cc1", "note": "[GW775604]", "values": [{"measurement": "Kd", "setting": "[4]", "result": 300, "unit": "nM"}]}, {"smiles": "Cc1nnc(-c2ccc3ncc(-c4ccc(S(C)=O)cc4)n3c2)o1", "note": "(stereo not shown)", "values": [{"measurement": "Kd", "setting": "[4]", "result": 490, "unit": "nM"}]}, {"smiles": "N#Cc1c(N2CCOCC2)sc(-c2ccn[nH]2)c1-c1ccc(Cl)cc1", "values": [{"measurement": "Kd", "setting": "[5]", "result": 32, "unit": "nM"}]}, {"smiles": "NS(=O)(=O)c1cccc(-c2ccc3nccc(-c4cccc(S(N)(=O)=O)c4)c3c2)c1", "note": "[GW867253]", "values": [{"measurement": "Kd", "setting": "[6]", "result": 81, "unit": "nM"}, {"measurement": "Kd", "setting": "[7]", "result": 32, "unit": "nM"}]}, {"smiles": "NS(=O)(=O)c1cccc(-c2ccc3ncc(N4CCOCC4)nc3c2)c1", "note": "[GSK1535721]", "values": [{"measurement": "Kd", "setting": "[7]", "result": 860, "unit": "nM"}]}, {"smiles": "Cc1nnc(-c2ccc3occ(-c4ccc(C(C)O)cc4)c3c2)o1", "note": "(stereo not shown)", "values": [{"measurement": "Kd", "setting": "[8]", "result": 940, "unit": "nM"}]}]}
